# IL-1B inflam inh = blocks inflammasome-driven IL-1 beta release. AID 743279. activity change, % at 57.5 µM. THP-1 LPS/ATP IL-1B secretion, AlphaLISA, 16 h; active compounds read low. 4.7% of 360,000 active; in the data active means activity change below about -50%; inconclusive means mostly about -30% to -49%; further: on the % scale 0 is the no-effect control and ±100 the full control effect
#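 THP-1 cells pretreated 1 hr with compounds (up to 57.5 uM final), then stimulated with LPS (250 ng/mL final) plus ATP (1.25 mM final); secreted IL-1B measured by AlphaLISA after 16 hr, decreased signal indicating inhibition.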
# DT40 TDP1 no CPT = qHTS for Inhibitors of human tyrosyl-DNA phosphodiesterase 1 (TDP1): qHTS in cells in absence of CPT | 15% of 420,000 active | Potency, µM (series often up to 46.2 µM), without a hit: top-dose activity change, negative = growth inhibition, most hits filed as inhibitors | DT40 Tdp1-/- hTDP1 cells, no CPT, ATP luminescence, 48 h | AID 686978, 2013; further: potency means the concentration at half of the fitted maximal effect; on the % scale 0 is the no-effect control and ±100 the full control effect; nearly all actives have a fitted effect of over 55% in size
#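 Stably hTDP1-transfected Tdp1-null chicken DT40 cells were treated with library compounds minus camptothecin and grown for at least 48 hr at 37 °C, after which cellular ATP was quantified by luminescence.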
# TGFb inhibitor = blocks TGF-b signaling. AID 588855. Potency, µM (highest dose often 46.1 µM), for inactives: at the highest dose activity, negative = inhibition, hits mostly inhibitors. HepG2 CAGA-GFP TGF-b/SMAD3 reporter, GFP fluorescence, 18 h; TGF-beta stimulated, 500 pg/mL final. 1.2% of 410,000 active; further: potency means the concentration at half of the fitted maximal effect; on the % scale 0 is the no-effect control and ±100 the full control effect; nearly all actives have a fitted effect of over 65% in size
#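 HEPG2 CAGA-GFP reporter cells (1000/well, DMEM with 1% FBS) received compounds, then recombinant TGF-beta at 500 pg/mL final for 18 hours at 37 degrees C. Per-cell GFP summed per well was normalised to unstimulated and stimulated DMSO controls before curve fitting.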
# DT40 TDP1 CPT = growth inhibition of DT40 Tdp1-/-;hTDP1 cells with camptothecin (screen for TDP1 inhibitors); chicken DT40 Tdp1-/-;hTDP1 cells + 20 nM CPT, ATP luminescence, 48 h; Potency, µM (doses to about 46.2 µM), for the others: top-dose activity change, negative = growth inhibition, actives largely listed as inhibitors; 12% of 420,000 active; AID 686979; further: potency means the concentration at half of the fitted maximal effect; on the % scale 0 is the no-effect control and ±100 the full control effect; nearly all actives have a fitted effect of over 55% in size
#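 Cell growth measured by CellTiter-Glo luminescence after a minimum 48 h, 37 C compound exposure with 20 nM CPT in Tdp1-knockout DT40 cells stably expressing hTDP1, seeded 400/well; qHTS titration format.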
# S-ASM inh = inhibitors of human secretory acid sphingomyelinase; P17405; placental ASM, HMU-PC fluorogenic substrate, 60 min; Potency, µM (series often up to 57.5 µM), for inactives: at the highest dose activity change, negative = inhibition, hits mostly inhibitors; 0.006% of 340,000 active; AID 504937; further: potency means the concentration at half of the fitted maximal effect
#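 Fluorogenic HMU-PC substrate (9 uM final) is turned over by placental ASM in 60 min at 37 C after a 10 min compound preincubation. Reaction ended by alkaline stop (pH 10), with fluorescence read at 386/447 nm.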
# HepG2 viability = kills HepG2 cells in TGF-b inhibitor counter-screen; AID 588856; HepG2 CAGA-GFP viability, ATP luminescence, 18 h; Potency, µM (series often up to 46.1 µM), for inactives: top-dose activity change, negative = cytotoxicity, usual class: cytotoxic; 0.76% of 410,000 active; further: potency means the concentration at half of the fitted maximal effect
#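 HepG2 CAGA-GFP cells (1000/well, DMEM with 1% FBS) received compound, then TGF-beta at 500 pg/mL final, and were incubated 18 hours at 37 degrees C. Viability was read by CellTiter-Glo luminescence. Media-only wells were set as complete cell-killing and DMSO as no toxicity.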
# * = called active by the depositor; i = inactive; ? = inconclusive; . = not tested or not shown; [ ] = another dose, or the depositor's remark. This is a sample that favours compounds with a hit; in the whole collection about 19% have one here. Unless noted, the call rests on the fitted dose curve; in most records, active means well fitted curve in the direction sought with a large enough effect; inconclusive means small, poorly fitted or top-dose-only effect, or another doubt; inactive means no such curve, though single readings can be large; an effect the other way counts as inactive or inconclusive.
SMILES,IL-1B inflam inh,DT40 TDP1 no CPT,TGFb inhibitor,DT40 TDP1 CPT,S-ASM inh,HepG2 viability
O=C(Cn1cnc2c(OCc3ccccc3)ncnc21)N[C@H](CO)Cc1cc2ccccc2[nH]1,-2,0%,-17%,-7%,1%,-30%
O=C(Nc1ccc(F)cc1)c1cccc2ccccc12,15,?,2%,-27%,-5%,-13%
Cc1noc(C)c1-c1cc(Nc2ccc(F)cc2)ncn1,.,-18%,.,-28%,.,.
CCC1CCc2nc3sc(C(=O)Nc4ccc(F)c(Cl)c4)c(N)c3cc2C1 (configuration not stated),.,?,5%,?,.,2%
COc1cccc(C(=O)NC2CC3CCCC(C2)N3CC(=O)Nc2ccccc2C(F)(F)F)c1 (configuration not stated),-16,16µM*,?,?,6%,-7%
O=C(NCc1ccco1)c1ccc(Cl)c(S(=O)(=O)N2CCc3ccccc32)c1,-51*,?,?,?,-1%,-25%
N#C/C(=C(/O)CSc1n[nH]c(N)n1)c1nc2ccccc2[nH]1,25,-4%,-6%,3%,7%,-16%
CS(=O)(=O)N(CC(=O)N1CCc2ccccc2C1)c1ccccc1Br,7,14%,-8%,-14%,-2%,0%
COc1ccc(C(=O)Nc2ccc(-c3nnc4n3CCCCC4)cc2)cc1OC,.,13µM*,?,13µM*,.,3%
COc1cccc(-c2c(-c3cc(OC)cc(OC)c3)n(C)c3ccc(-c4ccc(OC)nc4)cc23)c1,14,16µM*,8%,18µM*,14%,1%
CC(C)(C)Cc1c(-c2ccc(F)cc2)nc2ccc(Cl)cn12,43,21µM*,11µM*,?,.,-55%
Nc1nc2ccccc2n1C(=O)c1ccco1,-2,-10%,9%,?,2%,-4%
COc1ccccc1/C=C/CN1CCC(n2nccc2NC(=O)CCc2ccccc2)CC1,-28,12µM*,?,15µM*,-3%,-36%
CCCC(=O)N(CCN(C(=O)CCC)c1ccccc1)c1ccccc1,-21,21µM*,-15%,12µM*,-1%,-18%
COc1cccc(CN(C)C(=O)c2ccc(Oc3ccccc3)cc2)c1OC,-9,21µM*,?,26µM*,0%[11.5 µM],-8%
CCOC(=O)c1cnc(Nc2nc3ccccc3o2)nc1CN1CCN(C)CC1,89,13µM*,?,18µM*,4%,-35%
Cc1nc2c(c(C)c1CCC(=O)NCc1ccccc1)c(=O)n(C)c(=O)n2C,.,?,?,1%,.,0%
Cc1ccc(N=Cc2ccc(N(C)C)cc2)cc1,-14,2%,-13%,-2%,0%,-25%
Cc1ccc(Nc2nc(NCCCN3CCOCC3)nc(N)c2[N+](=O)[O-])cc1C,-3,18µM*,0%,?,-14%,-8%
Cc1ccc(S(=O)(=O)Nc2ccc3c(c2)n(C)c(=O)n3C)cc1,-3,?,0%,10µM*,0%,-20%
COC(=O)C(C)N1C(=O)S/C(=C/c2cc(C)n(C(C)C)c2C)C1=O (configuration not stated),-12,?,-17%,16µM*,21%,-29%
Cc1nn(CC(=O)NCCCN2CCN(C)CC2)c(=O)c2cc(-c3ccccc3)nn12,-11,16%,2%,5%,1%,-3%
CC(=O)c1c(O)cc(C)n(-c2ccc(F)cc2)c1=O,18,-30%,-5%,-4%,0%,-10%
Cc1ccccc1NC1=C(Cl)C(=O)N(C2CCCCC2)C1=O,-93*,?,-11%,?,-4%,-54%
CCN(CC)S(=O)(=O)c1cc(NC(=O)C(C)N2CCN(Cc3ccc4c(c3)OCO4)CC2)ccc1C (configuration not stated),-8,5.2µM*,?,7.3µM*,4%,-9%
CCCCCCCCCCCCCC(=O)N[C@@H](C)[C@H](O)c1ccccc1,.,-23%[4.12 µM],.,0%[4.12 µM],.,.
CN(Cc1ccc(Cl)cc1Cl)C(=O)CN1C(=O)NC2(CCCC2)C1=O,-6,?,-15%,-8%,2%,-3%

# Assay outcomes: PubChem, National Center for Advancing Translational Sciences (NCATS)
